# According to PubChem BioAssay (NCI):
# The panel holds about 83,000 compounds, 20% with a hit somewhere; the sample as a whole holds those more often.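 Single-dose data. Exposure time 48 hours. Values below 10 considered active.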 Values without a mark were called inactive. Active and inactive are the calls of the source.
# Experiments:
# Experiment in all cases: NCI-60 one-dose screen, 48 h (100 = growth as untreated, 0 = no growth, -100 = all killed)
# Settings in all cases: 10 µM unless noted
# DU-145 prostate = test system: DU-145 prostate
# K-562 leukemia = test system: K-562 leukemia
# MALME-3M melanoma = test system: MALME-3M melanoma
# MDA-MB-231 breast = test system: MDA-MB-231 breast
# RXF 393 renal = test system: RXF 393 renal
# SF-268 CNS = test system: SF-268 CNS
# SF-295 CNS = test system: SF-295 CNS
# SF-539 CNS = test system: SF-539 CNS
# UACC-257 melanoma = test system: UACC-257 melanoma
# M14 melanoma = test system: M14 melanoma
# HCT-15 colon = test system: HCT-15 colon
# HT29 colon = test system: HT29 colon
# SNB-75 CNS = test system: SNB-75 CNS
# SNB-19 CNS = test system: SNB-19 CNS
# U251 CNS = test system: U251 CNS
# PC-3 prostate = test system: PC-3 prostate
# SK-MEL-5 melanoma = test system: SK-MEL-5 melanoma
# UACC-62 melanoma = test system: UACC-62 melanoma
# LOX IMVI melanoma = test system: LOX IMVI melanoma
# SK-MEL-28 melanoma = test system: SK-MEL-28 melanoma
Structure (SMILES),growth (DU-145 prostate),growth (K-562 leukemia),growth (MALME-3M melanoma),growth (MDA-MB-231 breast),growth (RXF 393 renal),growth (SF-268 CNS),growth (SF-295 CNS),growth (SF-539 CNS),growth (UACC-257 melanoma),growth (M14 melanoma),growth (HCT-15 colon),growth (HT29 colon),growth (SNB-75 CNS),growth (SNB-19 CNS),growth (U251 CNS),growth (PC-3 prostate),growth (SK-MEL-5 melanoma),growth (UACC-62 melanoma),growth (LOX IMVI melanoma),growth (SK-MEL-28 melanoma)
CCCOC(=O)C1c2cc3c(cc2CC(C)C1C(=O)OCCC)OCO3 (stereo not given),112%,99.6%,104%,90%,93.3%,106%,83%,122%,76.9%,100%,108%,72%,85.6%,98.9%,95.2%,82.9%,92.4%,75.4%,65.4%,103%
CC(=O)N1N=C(c2ccc(C)cc2)CC1c1cn(-c2ccccc2)nc1-c1cccc(Nc2ccnc3cc(Cl)ccc23)c1 (stereo not given),34.3%,15.1%,-2.79% (active),58.9%,67.8%,73.7%,109%,99.4%,106%,87.3%,62.2%,47.7%,102%,83.4%,14.9%,99.8%,73.8%,82.2%,10.4%,51.9%
COc1cc(C(=O)/C=C/c2cn(-c3ccccc3)nc2-c2cccc(Nc3ccnc4cc(Cl)ccc34)c2)cc(OC)c1OC,76.9%,59.5%,73%,62.9%,86.7%,93.6%,117%,98%,111%,100%,87.4%,77.1%,107%,116%,88.1%,107%,71.4%,104%,71.5%,93.9%
Cc1ccc(NC(=O)c2[nH]c(SCCN(C)C)nc2-c2ccc(F)cc2)cc1C#Cc1cnc2cccnn12,-19% (active),-37.3% (active),-9.58% (active),-7.2% (active),-61.6% (active),-23.4% (active),93.1%,-84.4% (active),12.7%,-75.1% (active),-19.6% (active),-14.9% (active),-59.7% (active),21.4%,-58.8% (active),34%,45.5%,35.8%,-49.2% (active),-72.4% (active)
CC(OC(=O)Nc1cccc(Cl)c1)C(=O)O (stereo not given),113%,92.3%,116%,109%,98.4%,99.6%,75.3%,99.1%,91.5%,95.5%,104%,102%,84.6%,96.6%,102%,93%,107%,91.8%,96.9%,112%
CCCc1n(Cc2ccc3ccccc3c2)c2ccccc2[n+]1Cc1ccc2ccccc2c1,2.32% (active),-70.8% (active),-63% (active),-71.7% (active),-79.3% (active),-49.7% (active),-59.8% (active),-34.5% (active),-49.9% (active),-72% (active),4.29% (active),-72.2% (active),-18.2% (active),-76% (active),-92.6% (active),-22.8% (active),-97.3% (active),-89.2% (active),-90.5% (active),-53.6% (active)
C=CCn1c(C)nc2cc(Nc3nc(N4CCCC4)nc4nc[nH]c34)ccc21,48.2%,-9.1% (active),-29.3% (active),-25% (active),54.4%,29.3%,31.2%,-18.7% (active),60.9%,28.8%,94.4%,12.4%,-64.9% (active),44.9%,21.2%,42.6%,49.5%,31.7%,37.8%,30.3%
